p53 reactivation – re-activators of mutant p53. H1299 p53-A138V BP100-luciferase reporter, luminescence, 24 h. Potency, µM (top dose mostly 92.2 µM), for the others: top-dose activity change, positive = activation, hits mostly activators. hit rate 0.063% among 320,000; also: % of control where 0% means no effect; nearly all actives have a fitted effect of over 45% in size
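p53-null H1299 cells stably carrying temperature-sensitive p53-A138V and a BP100-luciferase reporter were pinned with compounds (4-point, 1:5 series) and held 24 hrs at 37 deg C. Luminescence was read 10 min after detection reagent.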
ELG1 genotoxic – induces genotoxicity in HEK293T cells with luciferase-tagged ELG1. Potency, µM (highest dose often 46 µM), inactives show at the highest dose activity change, positive = activation, most hits filed as activators. hit rate 1.3% among 330,000. HEK293T ELG1-luciferase reporter, luminescence, 16 h; also: % of control where 0% means no effect; nearly all actives have a fitted effect of over 60% in size
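16 hr compound incubation (37 °C, 5% CO2) of HEK293T cells carrying luciferase-tagged ELG1; luciferase then measured by ONE-Glo luminescence after 30 min at RT.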
Rab9 prom act – activators of Rab9 promoter; Huh7 Rab9 promoter-luciferase reporter, luminescence, 24 h; Potency, µM (doses to about 9.22 µM), inactives show at the highest dose activation, negative = inhibition, most hits filed as activators; hit rate 2.8% among 320,000; AID 485297; also: % of control where 0% means no effect; nearly all actives have a fitted effect of over 60% in size
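Cells were plated at 1500 per well in reduced-serum medium with 10% FBS and left 2 h. Compound in DMSO was then added for 24 h at 37 °C. Reporter signal was read by luminescence after 10 min with luciferase detection reagent.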
SMN2 splice enh – increases expression of the SMN2 splice variant; HEK293 SMN2-luciferase splicing reporter, luminescence, 30-36 h; Potency, µM (top dose mostly 46.1 µM), for inactives: at the top dose activity change, positive = activation, actives largely listed as activators; hit rate 2.8% among 210,000; AID 1458; also: % of control where 0% means no effect; nearly all actives have a fitted effect of over 55% in size
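HEK293 cells carry an SMN2 minigene-luciferase reporter in which exon 7 inclusion puts luciferase in frame. Cells were seeded at 2000 cells/well, attached for 10-12 hours, then exposed to compounds for 30-36 hours at 37C before ONE-Glo luminescence.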
NPC1 promoter act – activators of NPC1 promoter. Huh7 NPC1 promoter luciferase reporter, 24 h. Potency, µM (highest dose often 9.22 µM), without a hit: top-dose activation, hits mostly activators. hit rate 2.4% among 320,000. AID 485313; also: % of control where 0% means no effect; nearly all actives have a fitted effect of over 60% in size
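Readout is luciferase luminescence, reflecting NPC1 promoter activation in stably transfected Huh7 cells after 24 h compound exposure at 37 °C in reduced-serum medium with 10% FBS.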
FLuc counter – firefly luciferase modulation, counter-screen for miR-21 project; hit rate 6.9% among 360,000; purified FLuc, Km substrates, luminescence inhibition; Potency, µM (top dose mostly 57.5 µM), without a hit: at the top dose activity change, negative = inhibition, usual class: inhibitors; P08659; AID 588342;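 also: plate controls were vehicle for no effect and reference inhibitor for full effect; nearly all actives have a fitted effect of over 55% in size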
Target sequence (P08659 whole entry, looked up): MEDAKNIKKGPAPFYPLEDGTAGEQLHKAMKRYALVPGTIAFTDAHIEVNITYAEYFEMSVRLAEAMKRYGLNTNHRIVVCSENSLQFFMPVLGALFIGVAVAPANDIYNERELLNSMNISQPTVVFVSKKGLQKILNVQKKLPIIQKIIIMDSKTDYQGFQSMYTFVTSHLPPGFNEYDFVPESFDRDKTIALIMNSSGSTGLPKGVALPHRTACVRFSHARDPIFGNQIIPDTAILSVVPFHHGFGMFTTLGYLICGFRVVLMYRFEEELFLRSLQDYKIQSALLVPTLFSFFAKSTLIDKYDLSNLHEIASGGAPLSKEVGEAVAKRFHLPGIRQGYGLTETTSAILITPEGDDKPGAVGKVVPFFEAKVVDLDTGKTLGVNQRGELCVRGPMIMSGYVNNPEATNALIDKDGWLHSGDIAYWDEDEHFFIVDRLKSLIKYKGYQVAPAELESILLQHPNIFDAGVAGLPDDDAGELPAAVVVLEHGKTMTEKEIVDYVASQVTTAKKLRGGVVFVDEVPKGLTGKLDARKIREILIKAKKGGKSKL
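Purified P. pyralis luciferase, 10 nM final, with Km-level 10 uM D-luciferin and 10 uM ATP in 50 mM Tris acetate pH 7.5, 10 mM Mg acetate, 0.01% Tween-20, 0.05% BSA; 6-point qHTS titration about 60 µM downward; luminescence read.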
Starred values were filed as active, the others as inactive; [ ] = remark or other dose. The list is not random: actives were taken first. Their share in the collection is about 7.3%. Calls follow the shape of the dose curve; as a rule, active = well fitted curve in the direction sought with a large enough effect; inconclusive = small, poorly fitted or top-dose-only effect, or another doubt; inactive = no such curve, though single readings can be large; an effect the other way counts as inactive or inconclusive. Potency is read from the fitted curve at half-maximal effect.

Screening COc1ccc(C(=O)Nc2cc(OC)cc3cccnc23)cc1 returned p53 reactivation -1%, ELG1 genotoxic 1%, Rab9 prom act 1%[1.84 µM], NPC1 promoter act 0% and FLuc counter 7.6µM*.
`COc1ccc(/C=N/Nc2ncccc2[N+](=O)[O-])c(OC)c1` gave p53 reactivation inconclusive, ELG1 genotoxic 2.6µM*, Rab9 prom act 3.5µM*, SMN2 splice enh 11µM*, NPC1 promoter act inconclusive and FLuc counter 1.1µM*.
Screening O=C(c1ccc(Cl)cc1)c1nnc(-c2ccncc2)o1 returned p53 reactivation 24%, ELG1 genotoxic 2%, Rab9 prom act 14%, SMN2 splice enh -17%, NPC1 promoter act 12% and FLuc counter inconclusive.
Screening COc1cccc(-c2cc(C(=O)N3C(C)CCCC3C)no2)c1 (stereo unspecified) returned p53 reactivation inconclusive, ELG1 genotoxic 7.1µM*, Rab9 prom act 3.2µM*, SMN2 splice enh 14µM*, NPC1 promoter act 5µM* and FLuc counter 11µM*.
For CC(C)CCOc1ccc(/C=N/N2C(=O)CSC2=S)cc1 the results were p53 reactivation 9%, ELG1 genotoxic -3%, Rab9 prom act 5%, NPC1 promoter act 4% and FLuc counter inconclusive.
COC(=O)CC1c2ccccc2C(Cc2ccc3c(c2)OCO3)=C(C)N1C(=O)OC (stereo unspecified) was read as SMN2 splice enh 0%.
Screening CCCCC1=CC2=CC(=O)C(C)(OC(=O)CC)C(=O)C2=CN1CCCN(CC)CC (stereo unspecified) returned SMN2 splice enh -1%[9.22 µM].
Screening c1ccn2cc(CSC3=NCCS3)nc2c1 returned p53 reactivation inconclusive, ELG1 genotoxic inconclusive, Rab9 prom act inconclusive, SMN2 splice enh inconclusive, NPC1 promoter act inconclusive and FLuc counter 19µM*.
For O=C(Cc1ccc(NC(=O)N2CCCCc3ccccc32)cc1)NCc1ccccc1 the results were FLuc counter -17%.
For COc1ccccc1CNC(=O)c1cnc2sc(N3CCCCCC3)nn2c1=O the results were FLuc counter -14%.
CCC(C)[C@H]1CNCCN1CCC12CC3CC(CC(C3)C1)C2 (stereo partly specified) was read as p53 reactivation 8%, ELG1 genotoxic -3%, Rab9 prom act 2%, NPC1 promoter act -2% and FLuc counter 0%.
For CC(=O)Nc1cccc(Oc2nc(-c3ccccn3)nc3ccccc23)c1 the results were p53 reactivation 4%, ELG1 genotoxic -15%, Rab9 prom act -1%, NPC1 promoter act -6% and FLuc counter 15µM*.
`CCOc1cc(/C=C2\NC(=O)NC2=O)cc([N+](=O)[O-])c1O` gave p53 reactivation 3%, ELG1 genotoxic -3%, Rab9 prom act 1%, NPC1 promoter act 2% and FLuc counter -10%.
Screening O=C(Oc1ccc2c(c1)O/C(=C\c1ccncc1)C2=O)c1cccs1 returned p53 reactivation 1%, ELG1 genotoxic -1%, Rab9 prom act -1%, NPC1 promoter act 1% and FLuc counter -18%.
CSc1ccc(CCNC(=O)Cn2c(C)c3cnn(-c4ccccc4)c(=O)c3c2C)cc1 was read as SMN2 splice enh 9% and FLuc counter -1%.
COC(=O)Cc1c(C)nc2nc(-c3ccc(OC)cc3)[nH]n2c1=O was read as p53 reactivation 10%, ELG1 genotoxic inconclusive, Rab9 prom act 1%, SMN2 splice enh -9%, NPC1 promoter act 12% and FLuc counter 15µM*.
CCOC(=O)c1cc2c(C)n(-c3ccc(N(C)C)cc3)c(C)c2cc(C(=O)OCC)c1=O was read as p53 reactivation 5%, ELG1 genotoxic 2%, Rab9 prom act inconclusive, SMN2 splice enh -23%, NPC1 promoter act 29% and FLuc counter 1.7µM*.
For CC1CC(C)CN(S(=O)(=O)c2cccc3cccnc23)C1 (stereo unspecified) the results were p53 reactivation -3%, ELG1 genotoxic -6%, Rab9 prom act 1%, SMN2 splice enh -28%, NPC1 promoter act -1% and FLuc counter -12%.
`CC(=O)c1cc2c(cc1N/C(=N/S(=O)(=O)c1ccc(F)cc1)c1ccccc1)OCO2` gave FLuc counter -7%.
Screening O=c1cc(-c2ccccc2F)nc(-c2ccccc2F)o1 returned p53 reactivation 7%, ELG1 genotoxic 2%, Rab9 prom act 0%, SMN2 splice enh 0%, NPC1 promoter act -1% and FLuc counter inconclusive.
`Cc1ccc(C)c(NC(=O)c2ccccn2)c1` gave p53 reactivation 4%, ELG1 genotoxic 12%, Rab9 prom act 23%, SMN2 splice enh 14%, NPC1 promoter act 12% and FLuc counter inconclusive.
`C=CCn1c(C)cc(C2=NNC(=Nc3ccc(C)cc3)SC2)c1C` gave p53 reactivation 5%, ELG1 genotoxic 6%, Rab9 prom act inconclusive, SMN2 splice enh 21%, NPC1 promoter act inconclusive and FLuc counter inconclusive.
Screening O=C(CSc1nnc2[nH]c(=O)cc(-c3ccccc3)n12)Nc1ccc(F)cc1F returned FLuc counter 1.9µM*.
For COc1ccc(/C=C2\OC(=O)c3c(OC)cccc32)cc1OC the results were p53 reactivation 7%, ELG1 genotoxic inconclusive, Rab9 prom act 2.8µM*, SMN2 splice enh inconclusive, NPC1 promoter act 2.8µM* and FLuc counter 1.1µM*.
Cc1ccc(N/N=C2\CCS(=O)(=O)c3sccc32)cc1 was read as p53 reactivation 0%, ELG1 genotoxic 10%, Rab9 prom act -1%, SMN2 splice enh -2%, NPC1 promoter act 5% and FLuc counter 17µM*.
For CCOC(=O)C(=CNc1ccc(N2CCOCC2)cc1)C(=O)OCC the results were p53 reactivation 2%, ELG1 genotoxic -8%, Rab9 prom act 1%, NPC1 promoter act -3% and FLuc counter -11%.
For COc1ccc(C2C(=O)c3ccccc3C2=O)c(OC)c1 the results were p53 reactivation 3%, ELG1 genotoxic 1%, Rab9 prom act -3%, SMN2 splice enh -4%, NPC1 promoter act 2% and FLuc counter -1%.
O=C1c2ccc(-c3ccc(F)cc3OCc3ccccc3)cc2S(=O)(=O)c2cccc(C(=O)N3CCCC3)c21 was read as p53 reactivation -7%, ELG1 genotoxic 0%, Rab9 prom act -2%, NPC1 promoter act -2% and FLuc counter -1%.
For Cc1nc(NC(=O)c2ccc3c(c2)OCO3)ccc1Br the results were p53 reactivation 13%, ELG1 genotoxic inconclusive, Rab9 prom act 3.5µM*, SMN2 splice enh 11µM*, NPC1 promoter act 3.2µM* and FLuc counter 9.5µM*.
For CC1=C(C(=O)Nc2ccccc2)C(c2ccncc2)n2nc(SCc3ccccc3F)nc2N1 (stereo unspecified) the results were SMN2 splice enh 22% and FLuc counter 2%.
`COc1ccc(-c2nc3c4ccccc4n(CC(=O)Nc4cc(F)ccc4F)c(=O)n3n2)cc1` gave FLuc counter -19%.

Compound activity: PubChem, National Center for Advancing Translational Sciences (NCATS)
